Assay outcomes from PubChem BioAssay.
Most compounds without a hit are left out; they make up all but 19% or so of the library.
DT40 TDP1 CPT – growth inhibition of DT40 Tdp1-/-;hTDP1 cells with camptothecin (screen for TDP1 inhibitors); AID 686979; Potency, µM (series often up to 46.2 µM), without a hit: top-dose activity change, negative = growth inhibition, most hits filed as inhibitors; chicken DT40 Tdp1-/-;hTDP1 cells + 20 nM CPT, ATP luminescence, 48 h; 420,000 tested, 12% active; also: potency is read from the fitted curve at half-maximal effect; nearly all actives have a fitted effect of over 55% in size
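Chicken DT40 Tdp1-/- cells complemented with human TDP1, 400 cells/well, exposed to compounds plus 20 nM camptothecin for at least 48 h at 37 C; viability read as ATP content by CellTiter-Glo luminescence.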
DT40 TDP1 no CPT – qHTS for Inhibitors of human tyrosyl-DNA phosphodiesterase 1 (TDP1): qHTS in cells in absence of CPT; Potency, µM (titrated, usually from 46.2 µM), without a hit: at the highest dose activity change, negative = growth inhibition, most hits filed as inhibitors; DT40 Tdp1-/- hTDP1 cells, no CPT, ATP luminescence, 48 h; 420,000 tested, 15% active; also: potency is read from the fitted curve at half-maximal effect; nearly all actives have a fitted effect of over 55% in size
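Stably hTDP1-transfected Tdp1-null chicken DT40 cells were treated with library compounds minus camptothecin and grown for at least 48 hr at 37 °C, after which cellular ATP was quantified by luminescence.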
Giardia kill – Giardia lamblia killing. AID 540267. 340,000 tested, 0.15% active. activity change, % at 7.66 µM, hits read low. Giardia lamblia trophozoite viability; in the data active = activity change below about -80%; inconclusive = between about -30% and that limit;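 also: parasites exposed to compound for two days anaerobically before the ATP read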
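Compounds were tested on trophozoites seeded at 100 cells/well and held 48 hrs at 37 deg C anaerobically. An ATP-based luminescent kit measured the remaining live cells.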
ELG1 DNA repair – blocks ELG1-dependent DNA repair in HEK293T cells. HEK293T ELG1-luciferase reporter, luminescence, 16 h; DNA damage induced by 5-fluorouridine. Potency, µM (series often up to 46.1 µM), without a hit: top-dose activity change, negative = inhibition, usual class: inhibitors. 330,000 tested, 2.3% active; also: potency is read from the fitted curve at half-maximal effect; nearly all actives have a fitted effect of over 55% in size
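Luminescence from the luciferase reporter, measured 30 min after ONE-Glo reagent at room temperature, was the read-out. Beforehand, 2,000 cells per well were exposed for 16 hr at 37 °C to 5-fluorouridine together with compound or vehicle.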
TDP1 block – inhibitors of human tyrosyl-DNA phosphodiesterase TDP1. Q9NUW8. recombinant TDP1, AlphaScreen DNA substrate cleavage. Potency, µM (doses to about 130 µM), inactives show at the highest dose activity change, negative = inhibition, usual class: inhibitors. 350,000 tested, 0.28% active. AID 485290; also: potency is read from the fitted curve at half-maximal effect; nearly all actives have a fitted effect of over 40% in size
Target sequence (Q9NUW8 whole entry, looked up): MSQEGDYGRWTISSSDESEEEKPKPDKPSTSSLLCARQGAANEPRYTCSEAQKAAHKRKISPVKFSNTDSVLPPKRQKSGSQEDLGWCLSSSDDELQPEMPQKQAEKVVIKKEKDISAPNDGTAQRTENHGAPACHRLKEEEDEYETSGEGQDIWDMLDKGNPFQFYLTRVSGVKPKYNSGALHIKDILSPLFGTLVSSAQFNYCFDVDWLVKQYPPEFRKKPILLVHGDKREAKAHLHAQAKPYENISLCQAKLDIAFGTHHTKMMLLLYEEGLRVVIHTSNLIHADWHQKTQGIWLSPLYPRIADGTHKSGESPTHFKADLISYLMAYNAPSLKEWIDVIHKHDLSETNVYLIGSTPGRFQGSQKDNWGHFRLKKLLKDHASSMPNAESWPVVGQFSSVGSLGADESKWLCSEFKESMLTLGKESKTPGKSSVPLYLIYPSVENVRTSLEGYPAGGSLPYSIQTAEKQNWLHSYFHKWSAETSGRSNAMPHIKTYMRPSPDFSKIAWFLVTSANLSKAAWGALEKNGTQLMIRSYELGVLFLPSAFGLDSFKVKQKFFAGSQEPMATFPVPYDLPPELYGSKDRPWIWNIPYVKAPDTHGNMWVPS
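Enzyme-compound mixtures sat 15 min at room temperature, followed by a 5 min reaction with 15 nM final substrate and 10 min with AlphaScreen beads. Recombinant human Tdp1 was used at 1 nM final.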
IL-1B inflam inh – blocks inflammasome-driven IL-1 beta release | activity change, % at 57.5 µM | THP-1 LPS/ATP IL-1B secretion, AlphaLISA, 16 h; hits give low values | AID 743279 | 360,000 tested, 4.7% active; in the data active = activity change below about -50%; inconclusive = mostly about -30% to -49%
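THP-1 cells pretreated 1 hr with compounds (up to 57.5 uM final), then stimulated with LPS (250 ng/mL final) plus ATP (1.25 mM final); secreted IL-1B measured by AlphaLISA after 16 hr, decreased signal indicating inhibition.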
* = called active by the depositor; [ ] = another dose, or the depositor's remark. Unless noted, calls follow the shape of the dose curve; as a rule, active = well fitted curve in the direction sought with a large enough effect; inconclusive = small, poorly fitted or top-dose-only effect, or another doubt; inactive = no such curve, though single readings can be large; an effect the other way counts as inactive or inconclusive. % is scaled to controls: 0 for no effect and ±100 for the full control effect.

For COC(=O)c1cc2c(cc1NC(=O)c1c(C)nn(-c3ccc(C)cc3)c1-n1cccc1)OCO2 the results were DT40 TDP1 CPT -5.0%, DT40 TDP1 no CPT inconclusive and TDP1 block 0.0%.
Cc1ccc2c(c1)C(O)(C1COC(C)(C)CC1=O)C(=O)N2C (stereo unspecified) was read as DT40 TDP1 CPT 5.17µM*, DT40 TDP1 no CPT 3.26µM*, Giardia kill -1.8, ELG1 DNA repair 7.5%, TDP1 block 2.4% and IL-1B inflam inh 40.1.
`CCOC(=O)C1=C(COC(=O)c2nc(Cl)ccc2Cl)NC(=O)NC1C` (stereo unspecified) gave DT40 TDP1 CPT -4.7%, DT40 TDP1 no CPT 5.9%, Giardia kill -11.7, ELG1 DNA repair 13.4%, TDP1 block 1.1% and IL-1B inflam inh -3.8.
`C=CCOc1ccccc1CN1CCC(n2nccc2NC(=O)c2ccccc2)CC1` gave DT40 TDP1 CPT -18.5%, DT40 TDP1 no CPT -10.8%, Giardia kill 16.3, ELG1 DNA repair 9.5%, TDP1 block 4.3% and IL-1B inflam inh inconclusive.
`CC(C)C1C(=O)N(Cc2cn(CC3CCCCC3)nn2)CCS(=O)(=O)N1Cc1ccc(-c2ccc(F)cc2)cc1` (stereo unspecified) gave DT40 TDP1 CPT -20.3%, DT40 TDP1 no CPT 9.2µM* and IL-1B inflam inh -22.8.
Screening COc1ccc(S(=O)(=O)N2CCCCC2c2cc(C(=O)Nc3ccc(F)c(Cl)c3)no2)cc1 (stereo unspecified) returned DT40 TDP1 CPT 16.4µM*, DT40 TDP1 no CPT 16.4µM* and IL-1B inflam inh -17.3.
Screening Cc1cccc(CN(CC(=O)N/N=C/c2ccco2)S(=O)(=O)c2ccc(Cl)cc2)c1 returned DT40 TDP1 CPT inconclusive, DT40 TDP1 no CPT inconclusive, Giardia kill 10.7, ELG1 DNA repair -18.7%, TDP1 block 0.0% and IL-1B inflam inh 0.0.
`O=C(CN1CCCc2ccccc21)N1CCc2ccccc21` gave DT40 TDP1 CPT 16.4µM*, DT40 TDP1 no CPT inconclusive, Giardia kill -18.0, ELG1 DNA repair -7.9%, TDP1 block 6.8% and IL-1B inflam inh 48.8.
Screening CC(C)C[C@H]1CNC(=S)N1C[C@H]1CCCN1C[C@H](CC(C)C)N1C[C@H](Cc2ccc(O)cc2)N(CCc2ccccc2)C1=S returned DT40 TDP1 CPT inconclusive, DT40 TDP1 no CPT 18.4µM* and IL-1B inflam inh -5.8.
`CCOC(=O)c1cccc(NC(=O)c2ccc3c(c2)OCO3)c1` gave DT40 TDP1 CPT 14.6µM*, DT40 TDP1 no CPT 11.6µM*, Giardia kill -5.3, ELG1 DNA repair inconclusive and IL-1B inflam inh -84.7*.
Screening Cc1ccc(NC(=O)c2c(C)oc3ncnc(N4CCCCC4)c23)cc1Cl returned DT40 TDP1 CPT 16.4µM*, DT40 TDP1 no CPT 16.4µM* and TDP1 block -2.1%.
Screening CC(C)n1cc(/C=C2/NC(=O)N(c3cccc(Cl)c3)C2=O)c2ccccc21 returned DT40 TDP1 CPT 25.9µM*, DT40 TDP1 no CPT inconclusive, Giardia kill 4.4, ELG1 DNA repair inconclusive, TDP1 block -2.4% and IL-1B inflam inh -0.2.
`COc1ccc(S(=O)(=O)N(C)C[C@H]2Oc3c(NC(=O)C4CC4)cccc3C(=O)N([C@H](C)CO)C[C@@H]2C)cc1` gave DT40 TDP1 CPT 16.4µM*, DT40 TDP1 no CPT -14.9%, Giardia kill -17.2, ELG1 DNA repair 12.5%, TDP1 block 0.5% and IL-1B inflam inh 15.2.
For COc1nc(NCCc2ccc(OC)c(OC)c2)nc(Nc2ccccc2)n1 the results were DT40 TDP1 CPT 14.6µM*, DT40 TDP1 no CPT inconclusive, Giardia kill -10.4, ELG1 DNA repair inconclusive and IL-1B inflam inh -81.2*.
`C/C(CCN1CCc2nc(-c3ccccc3)c(-c3ccccc3)cc2C1)=N\O[C@@H](C)CN1CCCCc2nc(C)c(C)cc21` gave TDP1 block 4.8%[21 µM].
